The record followed here is PMC4552634, “A New Set of Chemical Starting Points with Plasmodium falciparum Transmission-Blocking Potential for Antimalarial Drug Discovery” (PLoS ONE, 2015).

Screen size: about 13,000 compounds; about 3,200 (25%) showed an effect of 50% or more. This is one part of the list.

The test system of the experiment is P. falciparum stage V gametocytes. Also noted: BacTiter-Glo ATP luminescence viability of purified stage V gametocytes in 384-well plates, per cent inhibition versus DMSO. Particulars: 48 h, 5 µM; inhibitor.
`O=C(NC1CCC(CN2CCC(c3c[nH]c4ccccc34)CC2)CC1)c1cnn(-c2ccccc2)c1-c1ccccc1Cl` (stereo not drawn) [TCMDC-140375]: the “% Inhibition” value was 25.23%.

Consider `CCCCCCCN1CCC(CC(=O)Nc2ccnc3ccc(OC)cc23)C(CC)C1` (stereo not drawn) [TCMDC-139299], for which the “% Inhibition” value worked out at -28.07%.

Take `O=C(c1cccs1)N1CCN(c2ccc([N+](=O)[O-])c(NC3CC3)c2)CC1` [TCMDC-123877]: the “% Inhibition” value amounted to 88.85%.

Consider `CS(=O)(=O)c1ccc(-c2cnc(N)c(-c3cccc(CO)c3)c2)cc1` [TCMDC-133352], for which the “% Inhibition” value is 33.58%.

As to `CCC(=O)N[C@@H]1CN[C@@H](C#Cc2cc3c(Nc4ccc(OCc5cccc(F)c5)c(Cl)c4)ncnc3s2)C1` [TCMDC-135410], the “% Inhibition” value came out at -39.51%.

As for `CCN(CC)CCCC(C)Nc1c2ccccc2nc2c1ccc1ccccc12` (stereo not shown) [TCMDC-137517], the “% Inhibition” value turned out to be 51.71%.

As for `COc1ccc2nc(Nc3nc(-c4ccccn4)cs3)sc2c1` [TCMDC-125541], the “% Inhibition” value is given as 1.427%.

On to `COc1cc2nc(C)nc(Nc3ccc(Cc4ccccc4)cc3)c2cc1OC` [TCMDC-131941], for which the “% Inhibition” value is on record as 1.462%.

With `CC(CN1CCN(C)CC1)C(=O)Nc1cccc(-c2ccc(-c3nc4ccc(C(F)(F)F)cc4[nH]3)cc2)c1` (stereo not shown) [TCMDC-137152], the “% Inhibition” value is recorded as 80.48%.

`Cc1[nH]c(C)c(-c2ccc(OCCCc3ccccn3)cc2)c(=O)c1Br` [TCMDC-135795]: the “% Inhibition” value was 65.53%.

Take `Cc1cnc(CN(Cc2ccc(-c3ccc(CNCCc4ccc(S(C)(=O)=O)cc4)cn3)cc2)C(=O)c2ccc([N+](=O)[O-])c(C)c2)cn1` [TCMDC-141520]: the “% Inhibition” value was 64.44%.

Turning to `CCC(C)c1ccc(NC(=O)Nc2ccnc3ccccc23)cc1` (stereo not shown) [TCMDC-139723], the “% Inhibition” value is 3.75%.

With `CCc1cn2c3c(cc(C(=O)N[C@@H](Cc4ccccc4)[C@H](O)CNCc4ccc(C)cc4)cc13)N(C)S(=O)(=O)CC2` [TCMDC-135924], the “% Inhibition” value stood at 11.35%.

Regarding `C=CCOc1ccc(CNC2CCN(Cc3ccccc3)CC2)cc1Br` [TCMDC-125268], the “% Inhibition” value came out at 13.93%.

With `Cc1ccn2c(N(Cc3ccccc3)C(=O)c3ccc(Cl)c(Cl)c3)c(-c3ccccc3)nc2c1` [TCMDC-141396], the “% Inhibition” value is given as -15.83%.

For the compound `CCN(CC)CCCN(C(=O)c1cc2c(C)nn(-c3ccccc3)c2s1)c1nc(-c2ccc(OC)cc2)cs1` [TCMDC-125429], the “% Inhibition” value is listed as 17.92%.

Turning to `CC(C)N1CCC(N(Cc2ccc(-c3ccc(C(F)(F)F)cc3)cc2)C(=O)Cn2c(CCc3cccc(F)c3F)cc(=O)c3c2CCC3)CC1` [TCMDC-141280], the “% Inhibition” value worked out at 120.6%.

Regarding `Cc1cccc2[nH]c(-c3ccc(-c4ccc(CN5CCN(CCN6CCOCC6)CC5)cc4)s3)nc12` [TCMDC-133930], the “% Inhibition” value worked out at 30.2%.

Consider `O=C(NC1CCN(c2ccnc3ccccc23)C1)c1cccc(C(F)(F)F)c1` (stereo not shown) [TCMDC-133580], for which the “% Inhibition” value was -5.668%.

Usually % Inhibition stands for the drop in the measured response relative to a control, in per cent.
